Rows were chosen to be rich in hits. Some 2.8% of all compounds tested hit in one or more screens of this group.
RGS4 inhibitor: blocks human RGS4-accelerated GTP hydrolysis. Potency, µM (titrated, usually from 114 µM), without a hit: at the highest dose activity change, negative = inhibition, most hits filed as inhibitors. Transcreener GDP fluorescence polarization, RGS4-accelerated GTP hydrolysis. P49798. 0.039% of 390,000 active; active means well fitted inhibition curve with a large enough effect; inconclusive means small, poorly fitted or top-dose-only effect; inactive means no such curve, though single readings can be large or run the other way; further: potency means the concentration at half of the fitted maximal effect; on the % scale 0 is the no-effect control and ±100 the full control effect; nearly all actives have a fitted effect of over 75% in size
Target sequence (P49798 whole entry, looked up): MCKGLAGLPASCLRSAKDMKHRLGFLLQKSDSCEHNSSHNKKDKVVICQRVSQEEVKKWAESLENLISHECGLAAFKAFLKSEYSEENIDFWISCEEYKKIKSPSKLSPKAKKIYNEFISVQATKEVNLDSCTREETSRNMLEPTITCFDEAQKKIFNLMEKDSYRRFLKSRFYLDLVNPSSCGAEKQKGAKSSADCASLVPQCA
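MLSMR compounds (23 nl, pin-transferred) preincubated 10 min at room temperature with a 500nM (2x) first reagent, then RGS4 at 900nM (2x) plus Transcreener GDP mix added; fluorescence polarization (620/688 nm) read before and after 90 min at 30 °C.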
PI4K2A block: blocks human PI4K2A kinase activity; Q9BTU6; purified PI4K2A, ADP-Glo luminescence, 1 h; stronger effect = lower value; activity change, negative = inhibition, % at 76.9 µM; 0.13% of 420,000 active; AID 1346378; in the data active means activity change below about -50%; inconclusive means mostly about -30% to -49%;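 further: -100% = wells without enzyme as full effect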
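PI4K2A activity was measured by ADP-Glo luminescence: enzyme (4 ug/mL stock) and phosphatidylinositol (1.2 mM stock) in Tris pH 7.5/MgCl2/EGTA/Triton X-100 buffer were reacted with ATP (300 microM stock) for one hour at ambient temperature.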
pAkt inh: blocks phosphorylation of Akt; 0.32% of 360,000 active; activity change, % for hits at 50 µM; Neuro2A IGF-stimulated pAkt S473 HTRF, 20 min; stronger effect = lower value; AID 651550; in the data active means activity change below about -80%; inconclusive means mostly about -51% to -80%; further: on the % scale 0 is the no-effect control and ±100 the full control effect
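Neuro2A cells in DMEM with 0.5% FBS, overnight at 37 deg C, given compound at single 50 µM final, then IGF (6 nM final) for 20 min at 37 deg C. Lysed; phospho-Akt Ser473 by HTRF after 24 h, 665/615 ratio.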
DRD3 antagonist: blocks the human D3 dopamine receptor; D3R cells, DiscoveRx beta-arrestin luminescence, antagonist mode; stronger effect = lower value; 2.5% of 360,000 active; max response, negative = inhibition, %; P35462; in the data active means max response below about -50%; inconclusive means no clear call, values can overlap the other calls; further: on the % scale 0 is the no-effect control and ±100 the full control effect
Target sequence (P35462 whole entry, looked up): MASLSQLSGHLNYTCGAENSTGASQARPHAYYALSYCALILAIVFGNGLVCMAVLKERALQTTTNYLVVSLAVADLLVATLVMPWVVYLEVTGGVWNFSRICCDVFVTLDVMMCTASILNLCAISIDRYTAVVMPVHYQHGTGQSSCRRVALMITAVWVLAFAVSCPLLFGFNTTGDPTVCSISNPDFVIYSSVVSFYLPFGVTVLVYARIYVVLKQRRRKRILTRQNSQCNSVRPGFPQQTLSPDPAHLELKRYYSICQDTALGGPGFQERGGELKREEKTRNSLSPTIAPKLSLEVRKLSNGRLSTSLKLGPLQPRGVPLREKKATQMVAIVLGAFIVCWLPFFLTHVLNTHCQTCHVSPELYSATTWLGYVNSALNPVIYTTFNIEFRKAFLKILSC
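Cells plated overnight at 1500 cells/well, then exposed to library compounds with dopamine controls for 90 minutes at 37 degrees C. DiscoveRx reagent added for 30–60 minutes at room temperature; luminescence read, quantitative HTS format.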
LDHA block: inhibitors of human lactate dehydrogenase A; 0.15% of 480,000 active; P00338; purified LDHA, NADH/diaphorase-resazurin fluorescence; stronger effect = lower value; AID 1347041; activity change, % (values are at about 110 or 230 µM); in the data active means activity change below about -30%; inconclusive means mostly about -25% to -30%;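 further: plate controls were DMSO wells for no effect and wells without enzyme for full effect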
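Human LDH5 (2 nM) was incubated with 0.06 mM NADH and 0.2 mM pyruvate for 5 min at room temperature in Tris pH 7.4. Remaining NADH was coupled through diaphorase/resazurin, and resorufin fluorescence was read at 0 and 20 min.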
D3 ag: agonists of human D3 dopamine receptor. D3R DiscoveRx beta-arrestin cells, luminescence, 90 min. 0.58% of 410,000 active. max activation, %. AID 652048; in the data active means max activation above about 30%; further: 0% is about no effect
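Agonist mode: compounds and dopamine controls were applied to plated cells for 90 min at 37 degrees C after an overnight attachment at 1500 cells/well. Luminescent read-out followed 30 - 60 minutes at room temperature with DiscoveRx detection reagent.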
Starred values were filed as active, the others as inactive; i = inactive; ? = inconclusive; · = not tested or not shown; [ ] = remark or other dose.

SMILES | RGS4 inhibitor | PI4K2A block | pAkt inh | DRD3 antagonist | LDHA block | D3 ag
O=C(CN1CCN(c2ccccc2)CC1)Nc1c(C(=O)C2CC2)oc2ccccc12 | 25% | -5 | i | -1 | -6 | -13
O=C(O)c1ccccc1-c1noc(-c2ccccc2F)n1 | · | -11 | · | · | · | ·
COc1ccc(-c2cc(=O)c3cc(C)ccc3[nH]2)cc1 | 9% | -7 | i | -22 | -9 | -38
COc1cccc(C(=O)NCCS(=O)(=O)N2CCCCC2)c1 | -25% | 3 | i | 5 | -10 | -2
COc1cccc(NC(=O)CCc2c(C)c3ccc(O)c(C)c3oc2=O)c1 | · | · | · | · | 2 | ·
Cc1cccc(C)c1NC(=O)Cc1c[nH]c2ccccc12 | · | · | · | · | -2 | ·
CCOc1ccc(-c2cn3ccccc3n2)cc1 | 8% | -52* | i | -19 | 1 | -7
COc1ccc(C(=O)Nc2cc3c(cc2N2CCCCC2)n(C)c(=O)n3C)cc1OC | -24% | 6 | i | 24 | -1 | 32*
Cc1c(C)c2ccc(OCc3nn[nH]n3)c(C)c2oc1=O | · | · | · | · | 6 | ·
Cn1c(CNc2nc3ccccc3n2C)nc2ccccc21 | 41% | -9 | i | -70* | -1 | -11
c1ccc(N2CCN(Cc3nc4ccccc4[nH]3)CC2)nc1 | 20% | -2 | i | 3 | -3 | 0
COc1ccccc1N1CCN(CCCN=C2CC(=O)N(C)C(=O)N2C)CC1 | -1% | -2 | i | -56* | -6 | -62
Cc1ccc(N=Nc2ccc(O)c3ncccc23)cc1 | -2% | -2 | i | -118* | 0 | -13
COc1cccc(C(=O)OCC(=O)c2ccc(OC(=O)c3ccco3)cc2)c1 | · | · | · | · | -5 | ·
N=C(N)c1ccc(OCc2cccnc2)cc1 | · | · | · | · | 0 | ·
O=c1cc(CN2CCN(c3ccccc3F)CC2)c2cc3c(cc2o1)CCCC3 | -4% | 6 | i | -62* | -2 | -29
O=S(=O)(C/C(=C/CO)S(=O)(=O)c1ccccc1)c1ccccc1 | -36% | -3 | i | -59* | -1 | -34
COC(=O)c1cc(=O)c2ccc(OC)cc2o1 | -11% | -3 | i | -16 | -2 | 8
c1ccc(CNc2c(-c3cccc(SC4CCCCC4)c3)nc3ccccn23)cc1 | 5% | -3 | i | 90 | 0 | 43*
CCOC(=O)c1nnn(-c2nonc2N)c1-c1ccc(OCC)cc1 | 8% | -1 | -112%* | 0 | 2 | 11
COc1ccc(CC(O)CC2c3c(cc4c(c3OC)OCO4)CCN2C)cc1 (centres undefined) | -21% | -4 | i | -69* | 2 | -20
CCCc1nnc(NC(=O)c2nc(S(=O)(=O)Cc3cccc(C)c3)ncc2Cl)s1 | -42% | -27 | i | -68* | 1 | -8
CN1CCC(Oc2ccccc2Sc2ccccc2)CC1 | 9% | 3 | i | -63* | ? | -7
Cc1nnsc1S(=O)c1ccc(Cl)cc1 (centres undefined) | 16% | 0 | i | 0 | -9 | 6
O=C1Nc2ccc(F)cc2C12Nc1ccccc1-c1nnc(SCc3ccccc3F)nc1O2 (centres undefined) | 3% | -1 | i | -51* | 10 | -28
SMILES | RGS4 inhibitor | PI4K2A block | pAkt inh | DRD3 antagonist | LDHA block | D3 ag
CCOc1ccc(-c2cc3cc(OC)c(OC)cc3c(C)n2)cc1 | 7% | -2 | i | -2 | -5 | -6
CCN(CCC(=O)Nc1ccc(Br)c(C)c1)Cc1ccccc1 | ? | 5 | i | -82* | -5 | -16
Cc1nc(SCC(=O)Nc2ccc3c(c2)OCCCO3)c(C#N)c(C)c1C | · | · | · | · | 2 | ·
Cc1ccc(-c2cc(C(=O)OCC(=O)N3CCCC3)c3ccccc3n2)o1 | · | · | · | · | 1 | ·
c1ccc(-c2n[nH]c(-c3ccccc3)c2-c2nc3ccccc3[nH]2)cc1 | -34%[56.9 µM] | 0 | i | -56* | 1 | -5
N#Cc1cn(CC(=O)Nc2ccc(Cl)c(Cl)c2)c2ccccc12 | · | · | · | · | -1 | ·
CCOC(=O)C1(Cc2ccccc2C(F)(F)F)CCN(C(C)CSC)CC1 (centres undefined) | 2% | -2 | i | -54* | -3 | -11
COc1ccc(N=c2oc3c(OC)cccc3cc2C(=O)NCc2ccco2)cc1OC | -5% | 0 | i | 18 | 4 | 33*
OC(COc1cccc2ccccc12)CN1CCN(c2ccccc2)CC1 (centres undefined) | 6% | -5 | i | -54* | -1 | 35*
CC(=O)/C(N=Nc1cc2c(c([N+](=O)[O-])c1C)C(C)(C)CC2(C)C)=C(\C)O | -1% | 3 | i | 21 | -9 | 34*
COc1ccc(C(CNC(=O)c2cc(S(=O)(=O)N3CCCCC3)ccc2C)N2CCCC2)cc1 (centres undefined) | -34% | -9 | i | ? | 1 | -15
Cc1nonc1C(=O)N/N=C/c1ccc(O)c(O)c1 | -6% | -62* | i | -2 | 9 | -4
CCN=C1NN=C(c2cc(C)n(C3CC3)c2C)CS1 | · | · | · | · | -2 | ·
O=C1c2ccccc2NC2(CCSC2)N1c1ccc2c(c1)OCO2 (centres undefined) | · | · | · | · | 0 | ·
Cc1ccc(NC(=O)N2CCC(C(=O)c3ccc(F)cc3)CC2)cc1 | -11% | 6 | i | 6 | 2 | -4
Cc1ccc(OCCN2C(=O)c3ccccc3C2=O)c(C)c1 | -1% | 1 | i | -22 | 2 | -4
O=C(Cc1c[nH]c2ccccc12)NCCc1cccc(Cl)c1 | · | · | · | · | 3 | ·
CC(C)OCCCNC(=O)COc1ccc2c(-c3ccccc3)cc(=O)oc2c1 | · | · | · | · | 16 | ·
O=C(Cn1nnc(-c2ccccc2)n1)N/N=C/c1cccc([N+](=O)[O-])c1O | 10% | -11 | i | -9 | 7 | 5
CC(=O)c1ccc(NC(=O)COC(=O)c2ccccc2Nc2ccccc2)cc1 | ? | -5 | i | -51* | -7 | -1
Cc1ccc(CNC(=O)c2ccc(Cn3nc(C)c(Cl)c3C)o2)cc1 | ? | -14 | · | -53* | 2 | -12
O=C(NCC(O)c1cccc(Cl)c1)Nc1nnc(C2CC2)s1 (centres undefined) | · | · | · | · | -5 | ·
CC(=O)Oc1ccc(/C=C2/CCc3ccccc3C2=O)cc1 | -30% | -79* | i | -15 | 4 | -12
COc1ccc(-n2cnnc2)cc1 | -11% | 1 | -123%* | -3 | -1 | 3
COc1cccc(C(=O)NCCN2CCC(n3c(=O)[nH]c4ccccc43)CC2)c1 | · | 7 | i | -78* | 0 | -15
